Records with an inconclusive call do not appear. A call without a number means that no potency is given here. Calls of active or inactive are those of the source. Calls come from the whole dose curve; as a rule, active = well fitted inhibition curve with a large enough effect; inconclusive = small, poorly fitted or top-dose-only effect; inactive = flat fitted curve, though single readings scatter.
Potency is the fitted concentration of half-maximal effect.

The test system of the first assay is CP315. As to the kind of experiment: qHTS profiling for inhibitors of Plasmodium falciparum proliferation (AID 504749). Note: nearly all actives have a fitted effect of over 60% in size. Particulars: P. falciparum in erythrocytes, SYBR Green DNA, 72 h; series mostly up to 28.7 µM. In short, it runs like this:
(§1)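 P. falciparum-infected erythrocytes (0.3% parasitemia, 2.5% hematocrit final) were exposed to compounds for 72 h at 37 C in 5% CO2, then lysed with SYBR Green buffer overnight at room temperature; parasite DNA fluorescence was normalized to artemisinin and DMSO controls.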
(In general: qHTS replaces the single test concentration by a dilution series.)
For the compound `C=C(C)C1CC=C(C)CC1` (stereo not drawn), the Potency result was “inactive”.

`F[Si-2](F)(F)(F)(F)F`: the Potency entry was “inactive”.

Regarding `CC1=CC(=O)NS(=O)(=O)O1`, the Potency result is “inactive”.

On to `O=C(O)c1ccc(OCCn2ccnc2)cc1`, for which the Potency result was “inactive”.

Turning to `CO`, the Potency entry was “inactive”.

Turning to `C[C@H](CCC(=O)O)[C@H]1CC[C@H]2[C@@H]3CC[C@@H]4C[C@H](O)CC[C@]4(C)[C@H]3C[C@H](O)[C@]12C`, the Potency result is “inactive”.

In the case of `CC1=CC(=C(c2ccc(N)cc2)c2ccc(N)cc2)C=CC1=N`, the Potency was 4.78 µM (active).

In the case of `O=C(/C=C/c1cccc(F)c1)NC1CC1`, the Potency result was “inactive”.

As for `CC(CC=O)CCCC(C)(C)O` (stereo not drawn), the Potency entry is “inactive”.

`CC(C)O`: the Potency result was “inactive”.

In the case of `CCCc1ccc(C(=O)O)cc1`, the Potency result was “inactive”.

For the compound `O=C(O)Cc1cc(I)c(Oc2ccc(O)c(I)c2)c(I)c1`, the Potency result is “inactive”.

As to `NCC[C@H](O)C(=O)N[C@@H]1C[C@H](N)[C@@H](O[C@H]2O[C@H](CN)CC[C@H]2N)[C@H](O)[C@H]1O[C@H]1O[C@H](CO)[C@@H](O)[C@H](N)[C@H]1O`, the Potency entry is “inactive”.

For the compound `NC(=O)[C@@H]1CCCN1C(=O)[C@H](Cc1cnc[nH]1)NC(=O)[C@@H]1CCC(=O)N1`, the Potency entry was “inactive”.

Turning to `OC[C@H]1O[C@@](CO)(O[C@H]2O[C@H](CO)[C@@H](O)[C@H](O)[C@H]2O)[C@@H](O)[C@@H]1O`, the Potency entry was “inactive”.

As to `Cc1c(Cl)cccc1Nc1ncccc1C(=O)O`, the Potency entry was “inactive”.

For the compound `CC(/C=C/C=C(\C)C(=O)O[C@@H]1O[C@H](CO[C@@H]2O[C@H](CO)[C@@H](O)[C@H](O)[C@H]2O)[C@@H](O)[C@H](O)[C@H]1O)=C\C=C\C=C(C)\C=C\C=C(/C)C(=O)O[C@@H]1O[C@H](CO[C@@H]2O[C@H](CO)[C@@H](O)[C@H](O)[C@H]2O)[C@@H](O)[C@H](O)[C@H]1O`, the Potency result was “inactive”.

Turning to `CC(C)[C@@H](N)C(=O)O`, the Potency result is “inactive”.

As for `O=C(NCCNCC(O)COc1ccc(O)cc1)N1CCOCC1` (stereo not drawn), the Potency result is “inactive”.

Regarding `O=S(=O)(O)CC(S)CS` (stereo not drawn), the Potency result is “inactive”.

As to `NCCN`, the Potency result was “inactive”.

Consider `O=S(=O)(O)CCCS(=O)(=O)O`, for which the Potency entry is “inactive”.

Consider `O=C(Nc1ccc(O)cc1)c1ccccc1O`, for which the Potency result is “inactive”.

As to `CCOC(=O)c1cc(-c2ccccc2)nc2ccc(C)cc12`, the Potency entry is “inactive”.

Consider `C=CC(C)(O)CC/C=C(\C)CCC=C(C)C` (stereo not drawn), for which the Potency entry was “inactive”.

For `O=C(O)COc1ccccc1/C=N/NC(=O)c1ccncc1`, the Potency entry is “inactive”.

For `OC[C@H]1O[C@@H]2O[C@H]3[C@H](O)[C@@H](O)[C@@H](O[C@H]4[C@H](O)[C@@H](O)[C@@H](O[C@H]5[C@H](O)[C@@H](O)[C@@H](O[C@H]6[C@H](O)[C@@H](O)[C@@H](O[C@H]7[C@H](O)[C@@H](O)[C@@H](O[C@H]1[C@H](O)[C@H]2O)O[C@@H]7CO)O[C@@H]6CO)O[C@@H]5CO)O[C@@H]4CO)O[C@@H]3CO`, the Potency result is “inactive”.

As for `CN=C1C=CC(=C(c2ccc(N(C)C)cc2)c2ccc(N(C)C)cc2)C=C1`, the Potency was 1.07 µM (active).

For `CN(Cc1ccccc1)Cc1ccccc1`, the Potency result is “inactive”.

`O=C1NCCN1c1ncc([N+](=O)[O-])s1`: the Potency result was “inactive”.

Turning to `CC(=O)Oc1cc(C(F)(F)F)ccc1C(=O)O`, the Potency result is “inactive”.

`O=[N+]([O-])c1c(Cl)cccc1-c1c[nH]cc1Cl`: the Potency result was “inactive”.

On to `CC(=O)Nc1c(I)c(C(=O)O)c(I)c(N(C)C(C)=O)c1I`, for which the Potency result is “inactive”.

As for `O=C1N=C2SCCN2C(=O)C1Cc1ccc(Cl)cc1` (stereo not drawn), the Potency entry was “inactive”.

As for `O=C(O)Cc1nn(Cc2ccc(Br)cc2F)c(=O)c2ccccc12`, the Potency entry was “inactive”.

For `CCC(C(=O)NC(N)=O)c1ccccc1` (stereo not drawn), the Potency entry was “inactive”.

For the compound `CC(CCc1ccc(O)cc1)NCC(O)c1ccc(O)cc1` (stereo not drawn), the Potency entry is “inactive”.

As for `CC/C=C\C/C=C\C/C=C\C/C=C\C/C=C\CCCC(=O)O`, the Potency result is “inactive”.

Turning to `CC1(C)S[C@@H]2[C@H](NC(=O)C3(N)CCCCC3)C(=O)N2[C@H]1C(=O)O`, the Potency result was “inactive”.

The subject of another assay is CP325. The description is as above. Particulars: P. falciparum in erythrocytes, SYBR Green DNA, 72 h; series mostly up to 28.7 µM. A digest of the protocol: as §1
As to `C=C(C)C1CC=C(C)CC1` (stereo not drawn), the Potency result was “inactive”.

As to `F[Si-2](F)(F)(F)(F)F`, the Potency entry was “inactive”.

On to `CC1=CC(=O)NS(=O)(=O)O1`, for which the Potency entry was “inactive”.

On to `O=C(O)c1ccc(OCCn2ccnc2)cc1`, for which the Potency result is “inactive”.

With `CO`, the Potency result is “inactive”.

On to `C[C@H](CCC(=O)O)[C@H]1CC[C@H]2[C@@H]3CC[C@@H]4C[C@H](O)CC[C@]4(C)[C@H]3C[C@H](O)[C@]12C`, for which the Potency entry was “inactive”.

For `CC1=CC(=C(c2ccc(N)cc2)c2ccc(N)cc2)C=CC1=N`, the Potency was 6.01 µM (active).

With `O=C(/C=C/c1cccc(F)c1)NC1CC1`, the Potency entry is “inactive”.

Regarding `CC(CC=O)CCCC(C)(C)O` (stereo not drawn), the Potency entry was “inactive”.

In the case of `CC(C)O`, the Potency entry is “inactive”.

As to `CCCc1ccc(C(=O)O)cc1`, the Potency entry is “inactive”.

Turning to `O=C(O)Cc1cc(I)c(Oc2ccc(O)c(I)c2)c(I)c1`, the Potency result was “inactive”.

For `NCC[C@H](O)C(=O)N[C@@H]1C[C@H](N)[C@@H](O[C@H]2O[C@H](CN)CC[C@H]2N)[C@H](O)[C@H]1O[C@H]1O[C@H](CO)[C@@H](O)[C@H](N)[C@H]1O`, the Potency entry was “inactive”.

As to `NC(=O)[C@@H]1CCCN1C(=O)[C@H](Cc1cnc[nH]1)NC(=O)[C@@H]1CCC(=O)N1`, the Potency result was “inactive”.

`OC[C@H]1O[C@@](CO)(O[C@H]2O[C@H](CO)[C@@H](O)[C@H](O)[C@H]2O)[C@@H](O)[C@@H]1O`: the Potency result was “inactive”.

For the compound `Cc1c(Cl)cccc1Nc1ncccc1C(=O)O`, the Potency entry is “inactive”.

Turning to `CC(/C=C/C=C(\C)C(=O)O[C@@H]1O[C@H](CO[C@@H]2O[C@H](CO)[C@@H](O)[C@H](O)[C@H]2O)[C@@H](O)[C@H](O)[C@H]1O)=C\C=C\C=C(C)\C=C\C=C(/C)C(=O)O[C@@H]1O[C@H](CO[C@@H]2O[C@H](CO)[C@@H](O)[C@H](O)[C@H]2O)[C@@H](O)[C@H](O)[C@H]1O`, the Potency entry is “inactive”.

`CC(C)[C@@H](N)C(=O)O`: the Potency result was “inactive”.

Regarding `O=C(NCCNCC(O)COc1ccc(O)cc1)N1CCOCC1` (stereo not drawn), the Potency result is “inactive”.

Regarding `O=S(=O)(O)CC(S)CS` (stereo not drawn), the Potency entry was “inactive”.

Turning to `NCCN`, the Potency result was “inactive”.

Regarding `O=S(=O)(O)CCCS(=O)(=O)O`, the Potency result is “inactive”.

With `O=C(Nc1ccc(O)cc1)c1ccccc1O`, the Potency entry is “inactive”.

`CCOC(=O)c1cc(-c2ccccc2)nc2ccc(C)cc12`: the Potency result is “inactive”.

For the compound `C=CC(C)(O)CC/C=C(\C)CCC=C(C)C` (stereo not drawn), the Potency entry is “inactive”.

As to `O=C(O)COc1ccccc1/C=N/NC(=O)c1ccncc1`, the Potency result is “inactive”.

For the compound `OC[C@H]1O[C@@H]2O[C@H]3[C@H](O)[C@@H](O)[C@@H](O[C@H]4[C@H](O)[C@@H](O)[C@@H](O[C@H]5[C@H](O)[C@@H](O)[C@@H](O[C@H]6[C@H](O)[C@@H](O)[C@@H](O[C@H]7[C@H](O)[C@@H](O)[C@@H](O[C@H]1[C@H](O)[C@H]2O)O[C@@H]7CO)O[C@@H]6CO)O[C@@H]5CO)O[C@@H]4CO)O[C@@H]3CO`, the Potency result was “inactive”.

For `CN=C1C=CC(=C(c2ccc(N(C)C)cc2)c2ccc(N(C)C)cc2)C=C1`, the Potency is 0.953 µM (active).

Turning to `CN(Cc1ccccc1)Cc1ccccc1`, the Potency result was “inactive”.

In the case of `O=C1NCCN1c1ncc([N+](=O)[O-])s1`, the Potency entry was “inactive”.

Turning to `CC(=O)Oc1cc(C(F)(F)F)ccc1C(=O)O`, the Potency entry was “inactive”.

`O=[N+]([O-])c1c(Cl)cccc1-c1c[nH]cc1Cl`: the Potency result was “inactive”.

For `CC(=O)Nc1c(I)c(C(=O)O)c(I)c(N(C)C(C)=O)c1I`, the Potency result was “inactive”.

For the compound `O=C1N=C2SCCN2C(=O)C1Cc1ccc(Cl)cc1` (stereo not drawn), the Potency result is “inactive”.

Take `O=C(O)Cc1nn(Cc2ccc(Br)cc2F)c(=O)c2ccccc12`: the Potency entry was “inactive”.

For `CCC(C(=O)NC(N)=O)c1ccccc1` (stereo not drawn), the Potency result was “inactive”.

As to `CC(CCc1ccc(O)cc1)NCC(O)c1ccc(O)cc1` (stereo not drawn), the Potency entry is “inactive”.

Regarding `CC/C=C\C/C=C\C/C=C\C/C=C\C/C=C\CCCC(=O)O`, the Potency entry is “inactive”.

On to `CC1(C)S[C@@H]2[C@H](NC(=O)C3(N)CCCCC3)C(=O)N2[C@H]1C(=O)O`, for which the Potency entry is “inactive”.
